Data: PubChem BioAssay AID1259418 (Broad Institute, 2018)
About 840 (25%) of roughly 3,400 compounds were called active. About 11% were inconclusive and are not listed. The list is a sample of the results. Results with a measured potency or affinity are listed apart. Values without a mark were called inactive.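 The calls were made as follows: active = fitted half-maximal concentration of signal decrease at or below twice the sample's top tested concentration; inconclusive = flat curve between -70 and -30 percent, or poor fit; inactive = flat within 30 percent, signal rise, or potency above limit.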

Assay: inhibitors of Toxoplasma growth in IFN-γ-primed HeLa – cell-based, ME49Luc, luciferase, 72 h, dose response (AID 1259418)
Details: T. gondii ME49Luc in IFN-y HeLa, hits give low values, -100% = high-dose IFN-γ control wells; at 19.5 µM unless noted

| Compound | max activity |
| --- | --- |
| COc1ccc(Cl)cc1NC(=O)N1CCc2nc(-c3ccccc3)sc2C1 | -14.8% [at 0.35 µM] |
| CN(Cc1ccccn1)C(=O)C1=NOC2(CCN(S(=O)(=O)c3cccc(F)c3)C2)C1 (centres undefined) | 23.5% [at 10 µM] |
| Cc1ccc(-c2coc(-c3ccc(NC(=O)Nc4ccc(F)c(Cl)c4)cc3)n2)cc1 | 49.3% |
| CCc1c(C)sc2c1CCN(Cc1nc(-c3ccc(C(C)C)cc3)oc1C)C2c1ccccc1 (centres undefined) | 9.71% |
| Cc1ccccc1C(=O)Nc1cnc(N2CCC(C(N)=O)(N3CCCCC3)CC2)c(C(=O)O)c1 | -6.96% [at 1.35 µM] |
| CC(C)Cc1ccc(S(=O)(=O)N2CCC3(CC2)NCCN=C3NCc2cccc(F)c2)cc1 | 16.8% [at 10 µM] |
| CCc1ccc(S(=O)(=O)N2CCC3(CC2)NCCN=C3NCc2ccc(Cl)cc2)cc1 | 17.4% [at 10 µM] |
| CCc1ccc(S(=O)(=O)N2CCC3(CC2)NCCN=C3NCc2cc(F)cc(F)c2)cc1 | 16.8% |
| Cc1cnn(C(C)C(=O)N2CCc3[nH]nc(-c4ccc(F)c(F)c4)c3C2)c1 (centres undefined) | 11.2% |
| Cc1ccc(-c2coc(-c3ccc(NC(=O)Nc4ccccc4Cl)cc3)n2)cc1 | 13.9% [at 0.16 µM] |
| COC(=O)C1CCN(S(=O)(=O)c2cc3c4c(c2)CCC(=O)N4CCC3)CC1 | 9.1% [at 1.35 µM] |
| CCOc1ccc(-c2nc3c(s2)CN(S(=O)(=O)c2cc(C)cc(C)c2)CC3)cc1 | -12.1% [at 2.6 µM] |
| COc1ccc(-c2nc(NCc3cccc(Cl)c3)c3ccccc3n2)cc1 | -12% [at 0.35 µM] |
| CCc1c(C)sc2c1CCN(Cc1nc(-c3ccc(Cl)cc3)oc1C)C2c1ccccc1 (centres undefined) | 38.9% [at 10 µM] |
| CCc1ccccc1NC(=O)N1CCc2nc(-c3ccc(C)cc3)sc2C1 | -16.8% |
| Clc1ccc(-c2nc(N3CCN(Cc4ccc5c(c4)OCO5)CC3)c3ccccc3n2)cc1 | 21.6% [at 2.6 µM] |
| O=C(Nc1ccc(Cl)cc1)Nc1ccc(-c2nc(-c3ccccc3)co2)cc1 | -18.8% [at 2.6 µM] |
| Cc1oc(-c2ccccc2)nc1CN(c1ccccc1)S(=O)(=O)c1ccccc1 | 6.75% [at 2.6 µM] |
| COc1ccc(N(Cc2nc(-c3ccc(C)cc3)oc2C)S(=O)(=O)c2ccc(OC)cc2)cc1 | 6.72% [at 1.35 µM] |
| Cc1oc(-c2ccc(OC(C)C)cc2)nc1CN(c1ccccc1)S(=O)(=O)c1ccccc1 | 5.29% |
| COc1ccc(-c2nc(CN(c3ccc(OC)cc3)S(=O)(=O)c3ccccc3)c(C)o2)cc1 | 21.2% [at 5 µM] |
| COc1ccc(-c2nc(CN(c3ccc(OC)cc3)S(=O)(=O)c3ccc(OC)cc3)c(C)o2)cc1 | 16.7% [at 5 µM] |
| COc1ccc(-c2nc(CN(c3ccc(OC)cc3)S(=O)(=O)c3ccc(C)cc3)c(C)o2)cc1 | -10.7% [at 0.16 µM] |
| COc1ccc(S(=O)(=O)N2CCC[C@@H]2C(=O)NCCc2csc(C)n2)cc1 | -6.98% [at 5 µM] |
| CCc1ccccc1NC(=O)COc1nc(C)nc2ccccc12 | -12.9% [at 2.6 µM] |

| Compound | max activity |
| --- | --- |
| COCCNC(=O)C1(C)CCC(=O)N1CCc1c[nH]c2ccccc12 (centres undefined) | 3.62% |
| O=C(CC1N=C2c3ccccc3N=C(SCc3cccc(F)c3)N2C1=O)NCc1ccc2c(c1)OCO2 (centres undefined) | 67.4% |
| Cc1cccc(CN2CCC3(CC2)N=C(c2cccc(F)c2)C(=O)N3)c1 | -7.22% |
| Cc1cccc(-c2noc(-c3nnn(Cc4nc(-c5cccc(Cl)c5)oc4C)c3C)n2)c1 | 60.4% |
| CCN1CC(C(=O)O)CN2CCN(C(=O)c3ccncc3F)CC2C1 (centres undefined) | 5.55% |
| COc1ccc(-c2nc(Nc3ccc(C(C)C)cc3)c3ccccc3n2)cc1 | 12% [at 5 µM] |
| O=C(NCCc1csc(-c2ccccc2)n1)[C@H]1CSCN1C(=O)c1cccc(F)c1 | -24.5% |
| O=C(NCCc1csc(-c2ccccc2)n1)[C@H]1CCCN1C(=O)c1ccco1 | -10.6% [at 0.16 µM] |
| O=C(Cc1ccccc1)N1CC[C@H]2[C@H](CO)Nc3ccc(C4=CCCCC4)cc3[C@H]21 | 30.4% [at 10 µM] |
| CN(C)C(=O)c1cccc(-c2ccc3c(c2)[C@H]2[C@H](CCN2C(=O)Cc2ccccc2)[C@@H](CO)N3)c1 | 24.7% [at 5 µM] |
| COc1ccccc1-c1ccc2c(c1)[C@H]1[C@H](CCN1Cc1ccccc1F)[C@@H](CO)N2 | 11.2% [at 1.2 µM] |
| Cc1ccc(S(=O)(=O)N2CC[C@@H]3[C@H]2c2cc(-c4cccc(C(=O)N(C)C)c4)ccc2N[C@@H]3CO)cc1 | 21.6% [at 10 µM] |
| CCOc1ccc(C(=O)N2CCC3(CC2)Nc2cc(F)ccc2-n2cccc23)cc1 | -6.53% [at 5 µM] |
| O=C(COc1ccc(Cl)cc1)N1CCC2(CC1)Nc1cc(F)ccc1-n1cccc12 | 9.43% [at 0.16 µM] |
| O=C(COc1ccccc1)N1CCC2(CC1)Nc1ccc(Cl)cc1-n1cccc12 | 8.01% [at 0.35 µM] |
| O=C(COc1ccc(Cl)cc1)N1CCC2(CC1)Nc1ccc(Cl)cc1-n1cccc12 | 3.74% [at 0.68 µM] |
| Cc1cccc(OCC(=O)N2CCC3(CC2)Nc2ccc(C)c(C)c2-n2cccc23)c1 | 8.26% [at 0.16 µM] |
| Cc1nc2ccccc2n1CC(O)Cn1c2ccccc2c2ccccc21 (centres undefined) | 28.9% |
| CCOc1ccc(NC(=O)Nc2ccc(-c3nc(-c4ccc(C)cc4C)co3)cc2)cc1 | 21.2% [at 0.16 µM] |
| CCc1ccc2c(c1)cc(S(=O)(=O)c1ccccc1)c(=O)n2CC(=O)NC1CCCCC1 | -12.7% [at 1.35 µM] |
| N#Cc1cccc(-c2ccc([C@H]3[C@H]4CN(Cc5ccccc5F)CCCCN4[C@H]3CO)cc2)c1 | 26.6% [at 10 µM] |
| COc1ccccc1NC(=O)N1CCCCN2[C@H](CO)[C@@H](c3ccc(-c4cccc(C#N)c4)cc3)[C@H]2C1 | 24.8% [at 10 µM] |
| Cc1cccc(Cn2c(CN3CCC(C(=O)N4CCCC4)CC3)cc3ccccc32)c1 | -9.03% [at 0.35 µM] |
| Cc1ccc(C2=NC3(CCN(CC(=O)Nc4ccccc4C(F)(F)F)CC3)NC2=O)cc1 | -14.3% [at 0.35 µM] |
| CN(C)c1ccc(-c2nc3c([nH]2)c(=O)n(C)c(=O)n3C)cc1 | 17.3% [at 10 µM] |

| Compound | max activity |
| --- | --- |
| Cc1ccc(-c2coc(-c3ccc(NC(=O)Nc4cc(F)ccc4F)cc3)n2)c(C)c1 | -9.54% [at 5 µM] |
| COc1ccc(CN2CCC3(CC(n4cnnc4)CO3)C2)cc1 (centres undefined) | 33.5% |
| COCCCN1CCc2nc(SCc3nc(-c4ccccc4)oc3C)[nH]c(=O)c2C1 | 21% [at 2.6 µM] |
| COc1ccc(CN2CCc3nc(SCc4nc(-c5ccccc5)oc4C)[nH]c(=O)c3C2)cc1 | -18.7% [at 2.6 µM] |
| COc1ccccc1CN1CCc2nc(SCc3nc(-c4cccc(C)c4)oc3C)[nH]c(=O)c2C1 | 14.5% [at 0.35 µM] |
| COc1ccc(NC(=O)CN2CCC3(CC2)N=C(c2cccc(F)c2)C(=O)N3)cc1OC | 28.6% [at 10 µM] |
| CCCCN(Cc1ccco1)c1nc(-c2ccc(OC)cc2)nc2ccccc12 | 14.7% [at 0.35 µM] |
| CCCN(CCC)c1nc(-c2ccc(OC)cc2)nc2ccccc12 | -8.92% [at 0.35 µM] |
| CN(c1nc(-c2ccc(Cl)cc2)nc2ccccc12)C1CCCCC1 | 11.9% [at 0.68 µM] |
| COc1ccc(-c2nc(N(Cc3ccco3)C3CCCCC3)c3ccccc3n2)cc1 | -11.5% [at 2.6 µM] |
| COc1ccc(-c2nc(NCCCN(Cc3ccco3)C3CCCC3)c3ccccc3n2)cc1 | -19.2% [at 5 µM] |
| COc1ccc(-c2nc(N(CCN(C)C)Cc3ccccc3)c3ccccc3n2)cc1 | -20.1% [at 5 µM] |
| CCN(CCN(C)C)c1nc(-c2ccc(OC)cc2)nc2ccccc12 | -29.5% |
| COc1ccc(-c2nc(N(C)c3ccc(F)cc3)c3ccccc3n2)cc1 | 36% |
| NC(=O)C1(N2CCCCC2)CCN(c2ccc(NC(=O)c3cccc(Cl)c3)cc2C(=O)O)CC1 | 1% |
| Cc1ccc(-c2coc(-c3ccc(NC(=O)Nc4ccc(C)c(F)c4)cc3)n2)cc1 | 19.5% [at 10 µM] |
| Cc1cc(C(F)(F)F)nn1CC(=O)N1CCCC1c1cc(C(C)C)no1 (centres undefined) | 16% [at 2.6 µM] |
| COc1cccc(CC(=O)N2CCC[C@@H]2C(=O)NCCc2csc(-c3ccccc3)n2)c1 | 18.6% [at 0.16 µM] |
| Cc1ccc2c(c1C)-n1cccc1C1(CCN(C(=O)c3ccc(Br)o3)CC1)N2 | 9.35% [at 0.35 µM] |
| COc1ccc(-c2nc(NCc3ccc(C)o3)c3ccccc3n2)cc1 | -32.7% [at 1.35 µM] |
| CN(Cc1ccco1)c1nc(-c2ccc(Cl)cc2)nc2ccccc12 | -31.8% [at 0.16 µM] |
| COc1ccc(-c2nc(N(C)Cc3ccccc3)c3ccccc3n2)cc1 | 21.9% |
| CCCCN(C)c1nc(-c2ccc(OC)cc2)nc2ccccc12 | 16.9% [at 0.35 µM] |
| COc1ccc(-c2nc(N(CC(C)C)CC(C)C)c3ccccc3n2)cc1 | -12.7% [at 0.35 µM] |
